ALR H2O2 inh – inhibitors of human sulfhydryl oxidase ALR; P55789; purified ALR, DTT oxidation, H2O2 HRP-luminol luminescence; inhibition, % (no concentration beside the values); 290,000 compounds, 3.8% hits; AID 485317;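 active = mean replicate inhibition above about 79%, with every replicate also reaching it, limit read from the data; inconclusive = only one of the two criteria met; inactive = mean below limit and not every replicate reaching it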
Target sequence (P55789 whole entry, looked up): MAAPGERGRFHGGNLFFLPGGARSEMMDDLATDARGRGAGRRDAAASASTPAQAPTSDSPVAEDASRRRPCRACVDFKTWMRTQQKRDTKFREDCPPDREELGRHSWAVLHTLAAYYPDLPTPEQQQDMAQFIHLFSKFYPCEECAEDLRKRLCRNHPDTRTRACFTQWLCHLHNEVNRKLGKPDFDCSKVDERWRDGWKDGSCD
HDAC3 inh – inhibitors of human histone deacetylase 3. O15379. recombinant HDAC3, fluorogenic peptide/trypsin coupled, fluorescence. inhibition, % at 8.3 µM. 320,000 compounds, 0.15% hits; in the data active = inhibition above about 26%, passing the limit was not always enough; inconclusive = no clear call, values can overlap the other calls
Rce1 inhib – yeast Ras-converting enzyme inhibition | yeast membranes, quenched prenylated peptide cleavage fluorescence | AID 2563 | 290,000 compounds, 0.27% hits | calls only | Q03530;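 active = fall in fluorescence gain of 50% or more versus controls, with final raw signal at or below 3038400; inconclusive = same 50% fall but final raw signal above 3038400; inactive = fall in fluorescence gain under 50%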
Rtt109 Vps75 – blocks Candida albicans Rtt109/Vps75 acetyltransferase activity; 330,000 compounds, 0.16% hits; purified Rtt109/Vps75, ThioGlo CoA-SH fluorescence, 4 h; inhibition, % at 34.9 µM;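 active = inhibition of at least 50% in every replicate; inconclusive = best replicate reaches 50% inhibition but some replicates fall short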
Target sequence (Q5AAJ8 whole entry, looked up): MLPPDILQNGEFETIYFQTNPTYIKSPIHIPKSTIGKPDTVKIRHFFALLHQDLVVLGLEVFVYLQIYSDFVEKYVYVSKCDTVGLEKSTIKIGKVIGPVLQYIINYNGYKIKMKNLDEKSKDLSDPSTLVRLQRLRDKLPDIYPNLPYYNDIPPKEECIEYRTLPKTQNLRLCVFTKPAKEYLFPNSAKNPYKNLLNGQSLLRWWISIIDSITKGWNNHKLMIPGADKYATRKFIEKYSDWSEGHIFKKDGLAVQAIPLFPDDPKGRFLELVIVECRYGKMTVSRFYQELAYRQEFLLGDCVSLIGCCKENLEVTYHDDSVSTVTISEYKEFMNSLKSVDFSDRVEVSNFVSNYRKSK
Efflux pump inh – antifungal efflux pump inhibition, Nile Red retention | S. cerevisiae Candida pump triplex | inhibition, % at 10 µM | 330,000 compounds, 0.44% hits;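 active = plate passing quality check with inhibition over a set limit, or well fluorescence over plate mean plus 4 SD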;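 also: Nile Red retained in pooled yeast measured as flow cytometry median fluorescence; higher means more Nile Red kept so more efflux inhibition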
GRK2 inh – inhibitors of human GRK2 displacing RNA aptamer | bead flow cytometry, FAM-aptamer displacement from GRK2 | AID 488847 | 330,000 compounds, 0.59% hits | P25098 | inhibition of aptamer binding, % at 10 µM;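 active = inhibition of aptamer binding above 40%, roughly 3 SD of noise, on plates passing a quality check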;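 also: median bead fluorescence of bound FAM aptamer so fluorescent compounds give negative values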
Numbers stand for hits; i = inactive; ? = inconclusive; nt = not tested or not shown; + = active, no number. Sampled rows, rich in hits. Any-hit rate of the full collection: about 4.5%.

SMILES	ALR H2O2 inh	HDAC3 inh	Rce1 inhib	Rtt109 Vps75	Efflux pump inh	GRK2 inh
Nc1nnc(SCC(=O)N2CCN(c3ccccc3)CC2)n1-c1ccccc1	98	i	i	i	i	i
CC(C)(C)OC(=O)C[C@H]1C/C=C\C[C@H](CC(=O)N(CCO)Cc2ccccc2)C(=O)N[C@H](C(C)(C)C)COC1=O	i	i	nt	i	i	i
COc1ccc(NC(=O)c2cccnc2N2CCCC2)cc1	99.0	i	i	i	i	i
Nc1nnc(SCc2ccc(F)cc2)s1	i	i	i	i	i	i
COc1ccc(CN2CCNC(=O)C2CC(=O)NCCc2c[nH]c3ccccc23)c(OC)c1 (stereo not drawn)	i	i	i	i	i	i
Cc1ccc(Sc2c([N+](=O)[O-])ncn2C)cc1	98	i	i	i	i	i
Cc1cc(S(=O)(=O)N2CCCC(N3CCOCC3)C2)c(C)cc1Cl (stereo not drawn)	i	i	i	i	i	i
Cc1nc(N2CCN(C(=O)c3ccco3)CC2)c2c3c(sc2n1)CC(C)CC3 (stereo not drawn)	i	i	i	i	i	i
CC(=O)C1=C(O)C(=O)N(c2ccc(O)cc2)C1c1cccc(F)c1 (stereo not drawn)	81.8	i	i	i	i	i
CCCOc1ccc(S(=O)(=O)n2cc(F)c(=O)[nH]c2=O)cc1	i	i	nt	i	i	i
O=C(Nc1ccccc1C(=O)NCCCN1CCOCC1)c1cccc([N+](=O)[O-])c1	i	i	i	i	i	i
Nc1nc(SCc2ccccc2Cl)nc2nc3c(cc12)CCCC3	i	i	i	i	i	i
COCCCn1c(SCC(N)=O)nnc1-c1ccccc1	i	i	i	i	i	i
CCCC1(CCC)NC(=O)N(CC(=O)Nc2ccc3c(c2)OCCO3)C1=O	i	i	nt	i	i	i
O=C1CC(N2CCCCCC2)C(=O)N1c1ccc2c(c1)OCO2 (stereo not drawn)	i	i	i	i	i	i
Clc1nnc(N2CCCCC2)c2ccccc12	98	i	i	i	i	i
COc1ccc(N2CCN(C(=O)COC(=O)c3cccc(S(=O)(=O)Nc4cccc(C)c4)c3)CC2)cc1	i	i	i	i	i	i
COc1ccc(Cl)cc1-c1csc(N)n1	i	i	i	i	i	i
O=S(=O)(Nc1ccc(O)c(Sc2nc3ccccc3s2)c1)c1ccc(F)cc1	?	i	i	i	i	i
CC(O)(Cc1cccnc1)c1cccs1 (stereo not drawn)	nt	nt	nt	i	nt	nt
CCc1cc(-c2n[nH]c(=S)n2-c2cccc(C)c2)cs1	85	i	nt	i	i	i
COC(=O)C1=C(O)/C(=C\c2ccc(CNS(=O)(=O)c3ccc(Cl)cc3)o2)N=C1C	i	i	i	i	i	i
Cc1cc(C)cc(NC(=O)CN(C)CC(=O)N(CC(C)C)c2c(N)n(CC(C)C)c(=O)[nH]c2=O)c1	i	i	nt	i	i	i
O=c1c2ccccc2cnn1Cc1n[nH]c(=S)n1-c1ccccc1Cl	83.9	i	i	i	i	i
CCN1C(=O)CC(C(=O)NC)SC1=Nc1cc(Cl)c(O)c(Cl)c1 (stereo not drawn)	99	i	i	i	i	i
SMILES	ALR H2O2 inh	HDAC3 inh	Rce1 inhib	Rtt109 Vps75	Efflux pump inh	GRK2 inh
c1ccc(Nc2ccnc(Nc3ccccc3)n2)cc1	95.6	i	i	i	i	nt
CCOc1ccc(NC(=O)c2cc3ccccc3cc2OC)cc1	i	i	i	i	i	i
CN1CCSc2ccc(C(=O)NCc3cccc(F)c3)cc21	92.3	i	i	i	i	i
Cc1nnc(NC(=O)c2ccc(S(=O)(=O)N3CCCCC3C)cc2)o1 (stereo not drawn)	i	i	i	i	i	i
CC(=S)/C=C1\Sc2ccccc2N1C	83	i	i	i	i	i
CCOC(=O)C(=NC1CCS(=O)(=O)C1)NNc1ccccc1Cl (stereo not drawn)	99	i	i	i	i	i
COc1ccc(N2CCN(C(=O)CCC(=O)N3CC(C)Oc4ccccc43)CC2)cc1 (stereo not drawn)	77.8	i	i	i	i	i
CN(C)CCn1c2c(c(SCC(=O)Nc3nccs3)nc1=O)CCCC2	95.9	i	i	i	i	i
Cc1cc2ccccc2n1CCNC(=O)C1CCCCC1	i	i	i	i	i	i
COc1ccccc1NC(=O)CSc1nc(=O)n(CCN(C)C)c2c1CCCC2	i	i	i	i	i	i
O=c1cc(-c2ccc([N+](=O)[O-])cc2)nc2cc(-c3ccc(Cl)cc3)[nH]n12	i	i	nt	nt	i	58.0
C=CCn1c(N)c(C(=O)N2CCN(C)CC2)sc1=S	98.5	i	i	i	i	i
O=C(NNC(=S)NC1CCCCC1)c1ccccc1O	97	i	i	i	i	i
CCn1cc(CN2CCC(n3nccc3NC(=O)C(OC)c3ccccc3)CC2)cn1 (stereo not drawn)	i	i	i	i	i	i
CCOC(=O)c1sc(=S)n(Cc2ccccc2)c1N	i	i	i	i	i	i
Cc1ccccc1CNC(=O)C(=O)NCC1OCCCN1S(=O)(=O)c1cccs1 (stereo not drawn)	i	i	i	i	i	i
CCn1c(O)c(/C=N/n2cnnc2)sc1=S	98	i	i	i	i	i
CN(C)c1ccc(NC(=O)CN2CCN(S(=O)(=O)c3cc(Cl)ccc3Cl)CC2)cc1	99	i	i	i	i	i
N#CCC(=O)Nc1ccc(C(=O)OCC(=O)NCc2ccc3c(c2)OCO3)cc1	99	i	nt	i	i	i
CC1(C)Oc2cc3oc(-c4cc(O)cc(O)c4)cc3cc2CC1O (stereo not drawn)	99	i	i	i	i	i
O=C(Nc1cc(Cl)cc(Cl)c1)c1coc(=O)c(Br)c1	i	i	+	i	i	i
CSc1cccc(N2CC(C(=O)N3CCN(S(=O)(=O)c4ccccc4Cl)CC3)CC2=O)c1 (stereo not drawn)	i	i	nt	i	i	i
Cc1cc(NC(=O)CSc2sc3c(O)cc(=O)[nH]c3c2C#N)ccc1Br	99	i	nt	i	i	i
O=C(CCS(=O)(=O)c1ccccc1)NC1CCCCC1	84	i	i	i	i	i
O=C(c1cccc(C(=O)N2CCN(c3ncccn3)CC2)c1)N1CCN(c2ncccn2)CC1	i	i	i	i	i	i
SMILES	ALR H2O2 inh	HDAC3 inh	Rce1 inhib	Rtt109 Vps75	Efflux pump inh	GRK2 inh
COc1ccc(Br)cc1S(=O)(=O)N1CCCc2ccccc21	i	i	i	i	i	i
COc1ccc(C)cc1S(=O)(=O)NC(C)C(=O)Nc1ccc2c(c1)OCO2 (stereo not drawn)	i	i	nt	i	i	i
CN(C)S(=O)(=O)c1cc(NC(=O)CN2CCN(c3ccccc3O)CC2)ccc1Cl	98	i	i	i	i	i
C/C=C\C(=O)Nc1cccc(C2=NOC3(C2)C[C@H](C(N)=O)N(C(=O)/C=C/CC)C3)c1 (stereo partly drawn)	i	i	i	i	i	i
O=C(CCc1ccncc1)N1CCCC(Nc2ccc(F)c(F)c2)C1 (stereo not drawn)	94.9	i	i	i	i	i
O=C(Nc1cc(S(=O)(=O)N2CCCC2)ccc1Cl)c1cc(F)c(F)c(F)c1F	i	i	nt	i	i	i
COc1ccc(C(=O)NCc2ccc3c(c2)cc(C)n3C)cc1	nt	i	i	i	i	i
Cc1cccnc1Nc1nc(-c2ccc(O)cc2O)cs1	77	i	i	i	i	i

Compound activity (PubChem BioAssay)
